Results: paper PMC11062922 (Nature Chemical Biology, 2023)

How the values were obtained:
Set-up in all cases: species or system human, MV4-11 + K-562 + COLO205 + SK-N-BE2 + OVCAR-8
[1] = test system: TBK1; details: compound concentrations: 100 nM and 1000 nM (sheet 'Samples')
[2] = test system: TYK2(JH2domain-pseudokinase); details: compound concentrations: 100 nM and 1000 nM (sheet 'Samples')
[3] = test system: ACLY; details: read-out: apparent Kd; compound concentrations: 100 nM and 1000 nM (sheet 'Samples'), CATDS: 2.7002269039485799E-2; n = 1
[4] = test system: GARS; details: read-out: apparent Kd; compound concentrations: 100 nM and 1000 nM (sheet 'Samples'), CATDS: 2.4594129373340799E-2; n = 1
[5] = test system: PFKP; details: read-out: apparent Kd; compound concentrations: 100 nM and 1000 nM (sheet 'Samples'), CATDS: 2.5253779658022699E-2; n = 1
[6] = test system: FN3KRP; details: read-out: apparent Kd; compound concentrations: 100 nM and 1000 nM (sheet 'Samples'), CATDS: 2.5837856545343801E-2; n = 1
[7] = test system: TTN; details: read-out: apparent Kd; compound concentrations: 100 nM and 1000 nM (sheet 'Samples'), CATDS: 1.2755516587496201E-2; n = 1
[8] = test system: SNRNP200; details: read-out: apparent Kd; compound concentrations: 100 nM and 1000 nM (sheet 'Samples'), CATDS: 1.8625825044313801E-2; n = 1
[9] = test system: AGPS; details: read-out: apparent Kd; compound concentrations: 100 nM and 1000 nM (sheet 'Samples'), CATDS: 9.2169061942303496E-2; n = 1
[10] = test system: ACVRL1; details: read-out: apparent Kd; compound concentrations: 100 nM and 1000 nM (sheet 'Samples'), CATDS: 0.20940846784164599; n = 1
[11] = test system: SMG1; details: read-out: apparent Kd; compound concentrations:100 nM and 1000 nM (sheet 'Samples'); n = 1
[12] = test system: CLK3; details: read-out: apparent Kd; compound concentrations: 100 nM and 1000 nM (sheet 'Samples'), CATDS: 3.87460825135853E-2; n = 1
[13] = test system: RAB14; details: read-out: apparent Kd; compound concentrations: 100 nM and 1000 nM (sheet 'Samples'), CATDS: 3.92328124697153E-2; n = 1
[14] = test system: MAP4K4; details: read-out: apparent Kd; compound concentrations: 100 nM and 1000 nM (sheet 'Samples'), CATDS: 1.6227318274317299E-2; n = 1
[15] = test system: PSMC3; details: read-out: apparent Kd; compound concentrations: 100 nM and 1000 nM (sheet 'Samples'), CATDS: 3.1956932095177297E-2; n = 1
[16] = test system: GSPT1;GSPT2; details: read-out: apparent Kd; compound concentrations: 100 nM and 1000 nM (sheet 'Samples'), CATDS: 3.5728111751545999E-2; n = 1
[17] = test system: SLC25A6;SLC25A4; details: read-out: apparent Kd; compound concentrations: 100 nM and 1000 nM (sheet 'Samples'), CATDS: 2.6658773348472799E-2; n = 1
[18] = test system: SMC2; details: read-out: apparent Kd; compound concentrations: 100 nM and 1000 nM (sheet 'Samples'), CATDS: 2.55109529885677E-2; n = 1
[19] = test system: NCL; details: read-out: apparent Kd; compound concentrations: 100 nM and 1000 nM (sheet 'Samples'), CATDS: 1.71627638164802E-2; n = 1
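Throughout, for Kinobeads Data: kinobeads ε competition pulldown from cell lysate, compound preincubated 45 min at 4 °C, bound kinases quantified by LC–MS/MS relative to DMSO control.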

## COc1cc(Nc2ncc3c(C)nc(-c4cc5ccccc5[nH]4)n3n2)cc(OC)c1OC [GW869516X]
[1]
  Kinobeads Data: no target
[2]
  Kinobeads Data: no target

## Cl.Cl.NC(CNC(=O)c1cc(Br)c(-c2ccnc3[nH]ccc23)s1)c1ccccc1.NC(CNC(=O)c1cc(Br)c(-c2ccnc3[nH]ccc23)s1)c1ccccc1 (stereo not shown) [GSK1322949A]
[3]
  potency estimated from few doses: 1570 nM
[4]
  potency estimated from few doses: 2030 nM
[5]
  potency estimated from few doses: 1880 nM

## CCN(CC)Cc1ccc(Nc2nccc(-c3cnn4ncccc34)n2)cc1 [GW780056X]
[6]
  potency estimated from few doses: 618 nM

## CCn1c(-c2cccnc2O)nc2cnccc21 [SB-736715]
[7]
  potency estimated from few doses: 1870 nM

## COc1cc(Nc2nccc(-c3cnn4ncccc34)n2)cc(OC)c1 [GW801372X]
[8]
  potency estimated from few doses: 1540 nM

## COc1ccc(-c2cc3c(N)ncnc3o2)cc1 [GW642138X]
[9]
  potency estimated from few doses: 2180 nM

## FC(F)(F)c1ccc(-c2ncn(CCCN3CCOCC3)c2-c2ccncc2)cc1 [SB-217780]
[10]
  potency estimated from few doses: 1630 nM

## CC(=O)N[C@@H](Cc1ccc(OP(=O)(O)O)cc1)C(=O)N[C@H]1CCC(=O)N2CCC[C@@H](C(=O)NCc3ccc(Cl)cc3)N2C1=O [RO0325308-000]
[11]
  potency estimated from few doses: 121 nM

## NCC(NC(=O)c1cc(-c2cn[nH]c2)c(-c2ccnc3[nH]ccc23)s1)c1ccccc1.NCC(NC(=O)c1cc(-c2cn[nH]c2)c(-c2ccnc3[nH]ccc23)s1)c1ccccc1.O=C(O)C(F)(F)F.O=C(O)C(F)(F)F (stereo not shown) [GSK1325775A]
[12]
  potency estimated from few doses: 907 nM

## COc1ccc(Nc2nccc(NCCNC(=O)Nc3cc(C)ccc3C)n2)cc1 [GSK1379899A]
[13]
  potency estimated from few doses: 2280 nM

## NS(=O)(=O)c1ccc(NC=C2C(=O)Nc3ccc4ncsc4c32)cc1 [GW589933X]
[14]
  potency estimated from few doses: 2140 nM

## Cn1cc(C2=C(c3ccc(OC[C@@H](O)CO)cc3)C(=O)NC2=O)c2ccccc21 [RO3208546-000]
[15]
  potency estimated from few doses: 2090 nM

## CCC(CC)(CC)n1cnc2c(N)ncnc21 [SKF-97620]
[16]
  potency estimated from few doses: 655 nM
[17]
  potency estimated from few doses: 1430 nM
[18]
  potency estimated from few doses: 1640 nM

## Cl.Cl.Cl.c1ccc(Oc2ccc(Nc3ccnc4cc(-c5ccc(CN6CCNCC6)o5)ccc34)cc2)nc1.c1ccc(Oc2ccc(Nc3ccnc4cc(-c5ccc(CN6CCNCC6)o5)ccc34)cc2)nc1 [GW567142A]
[19]
  potency estimated from few doses: 1970 nM
